Screens from PubChem BioAssay.
Most compounds without a hit are left out; they make up all but 6.3% or so of the library.
tim10-1 inh: growth inhibitors of tim10-1 mutant yeast. S. cerevisiae tim10-1 ts strain growth, BacTiter-Glo, 24 h. inhibition, % at 20 µM. 2.2% of 330,000 active. AID 463190;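 active = inhibition of at least 40%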;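 also: mutant grown at 25 °C; 0% = DMSO wells with yeast and 100% = wells holding no yeast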
TIM10 inh: TIM10 yeast growth inhibition | 1.4% of 330,000 active | S. cerevisiae TIM10 strain growth, BacTiter-Glo luminescence, 24 h | AID 463195 | inhibition, % at 10 µM;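 active = inhibition of 40% or more at the single tested concentration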;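 also: wild-type TIM10 isogenic control strain grown at permissive 25 °C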
tim23-1 inh: growth inhibitors of tim23-1 mutant yeast. S. cerevisiae tim23-1 growth, BacTiter-Glo luminescence, 24 h. inhibition, % at 20 µM. 1.3% of 330,000 active. AID 463212;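 active = growth inhibition of the mutant yeast at or above 50%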;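 also: temperature-sensitive mutant grown at 25 °C; plate controls were DMSO-treated mutant yeast for no effect and medium wells lacking yeast for full effect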
MPTP block: permeability transition pore inhibition; 1.4% of 360,000 active; inhibition, % at 10 µM; isolated mouse mitochondria, Ca2+ swelling absorbance, 30 min; AID 602449;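 active = inhibition of 50% or more, scaled per plate between neutral and stimulator controls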;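 also: 0% = DMSO wells given calcium and 100% = 1 mM EGTA wells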
Mdm2-MdmX inh: inhibitors of human Mdm2/MdmX interaction; O15151+Q00987; SaOS-2 split-luciferase Mdm2/MdmX complementation, luminescence; inhibition, % at 8 µM; 3% of 330,000 active;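 active = inhibition of at least 50% at 8 µM in the primary screen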
Target sequence (O15151 whole entry, looked up): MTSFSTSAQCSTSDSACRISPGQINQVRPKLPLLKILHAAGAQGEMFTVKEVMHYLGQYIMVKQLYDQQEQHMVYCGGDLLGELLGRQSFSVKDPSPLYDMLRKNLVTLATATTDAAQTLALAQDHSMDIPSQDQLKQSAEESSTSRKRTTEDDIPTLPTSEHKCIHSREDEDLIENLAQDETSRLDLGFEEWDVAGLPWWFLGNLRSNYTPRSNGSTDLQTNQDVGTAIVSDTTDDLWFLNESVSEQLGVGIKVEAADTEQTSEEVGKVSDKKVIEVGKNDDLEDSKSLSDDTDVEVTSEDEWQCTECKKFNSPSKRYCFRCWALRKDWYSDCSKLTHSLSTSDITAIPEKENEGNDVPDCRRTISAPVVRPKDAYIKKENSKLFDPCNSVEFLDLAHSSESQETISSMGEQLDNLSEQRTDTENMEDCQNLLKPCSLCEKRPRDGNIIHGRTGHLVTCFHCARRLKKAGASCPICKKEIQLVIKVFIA
Target sequence (Q00987 whole entry, looked up): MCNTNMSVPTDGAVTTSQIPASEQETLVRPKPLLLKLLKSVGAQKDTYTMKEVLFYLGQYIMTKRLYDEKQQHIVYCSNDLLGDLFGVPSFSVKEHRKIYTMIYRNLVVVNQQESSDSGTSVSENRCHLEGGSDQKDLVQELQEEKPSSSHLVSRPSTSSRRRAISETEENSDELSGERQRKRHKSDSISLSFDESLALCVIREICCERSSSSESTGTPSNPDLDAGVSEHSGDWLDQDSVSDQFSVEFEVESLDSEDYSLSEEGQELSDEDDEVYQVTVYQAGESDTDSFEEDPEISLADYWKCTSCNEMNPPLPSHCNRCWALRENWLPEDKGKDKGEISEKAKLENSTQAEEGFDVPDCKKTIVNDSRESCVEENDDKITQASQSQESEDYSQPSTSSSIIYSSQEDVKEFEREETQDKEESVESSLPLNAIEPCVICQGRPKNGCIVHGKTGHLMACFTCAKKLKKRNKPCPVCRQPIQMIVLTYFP
MPTP counter: mitochondrial membrane potential, counter-screen | shares compounds with MPTP block | isolated mitochondria, Rhodamine 123 fluorescence | inhibition, % at 10 µM | 78% of 5,000 active | AID 624504; in the data active = inhibition above about 22%;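 also: 0% = DMSO vehicle and 100% = positive control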
MPTP abs DR: dose response confirmation of mitochondrial permeability transition pore inhibitors; shares compounds with MPTP block; isolated mitochondria swelling, absorbance; IC50, µM; 58% of 780 active; in the data active = IC50 below about 20 µM
MPTP cs DR: active in counter-screen for permeability transition pore inhibitors; shares compounds with MPTP block; isolated mitochondria counterscreen, fluorescence read-out; IC50, µM; 49% of 780 active; AID 651564; in the data active = IC50 below about 80 µM
* hit, by the source's call; i = inactive; nt = no result given.

SMILES	tim10-1 inh	TIM10 inh	tim23-1 inh	MPTP block	Mdm2-MdmX inh	MPTP counter	others
CSc1nc2ccc(NS(=O)(=O)c3cccc(Cl)c3Cl)cc2s1	30.9	30.5	49.4	59.7*	15.7	64.5*
CCC(=O)N1CCC1(C)C(=O)Nc1cccc2cccnc12 (configuration not stated)	nt	nt	nt	0.1	nt	nt
Cc1cc(F)ccc1C(O)c1ncc(-c2cccc(OCc3ccccc3)c2)[nH]1 (configuration not stated)	nt	nt	nt	2.7	nt	nt
CCCCOc1ccc(CSc2nc(C)[nH]c2[N+](=O)[O-])cc1[N+](=O)[O-]	-1.3	10.0	-6.1	56.0*	5.2	74.8*
COc1ccc(NS(=O)(=O)c2ccc(-c3coc(C)n3)cc2)cc1OC	17.2	1.4	6.6	98.3*	17.8	83.4*
CC(C)(C)NC(=O)C(c1ccnc2ccccc12)n1c(=O)c(-c2cc3ccccc3[nH]2)nc2ccccc21 (configuration not stated)	nt	nt	nt	1.3	nt	nt
COCCN(C(=O)COC(=O)C12CC3CC(CC(O)(C3)C1)C2)c1c(N)n(Cc2ccccc2)c(=O)[nH]c1=O	nt	nt	nt	0.0	nt	nt
O=C(Nc1nnc(S(=O)(=O)N2CCCCCC2)s1)c1ccc(Br)cc1	-8.9	-27.8	-5.5	60.0*	30.2	28.9*
O=S(=O)(c1ccc(-c2csc(Nc3ccc(Br)cc3)n2)cc1)N1CCCC1	7.7	3.9	4.9	59.5*	46.1	56.2*
O=C(c1cccc(S(=O)(=O)N2CCN(c3ccc(F)cc3)CC2)c1)N1CCCC(C(F)(F)F)C1 (configuration not stated)	8.6	-1.5	14.1	73.0*	31.3	84.8*
CC(C)n1nnnc1C1c2ccccc2C(=O)N1Cc1cccnc1 (configuration not stated)	nt	nt	nt	1.1	nt	nt
CC(=O)NC(C)(c1ccccc1)c1nc(-c2cnc3ccccc3c2)cs1 (configuration not stated)	nt	nt	nt	1.1	nt	nt
O=c1[nH]c(=O)n(Cc2ccco2)c2c1C(C(F)(F)F)(C(F)(F)F)N=C(C1CCCCC1)N2	-8.2	-4.7	-12.5	9.2	5.5	nt
O=C(NCC1CCCO1)Nc1ccc(Cl)cc1 (configuration not stated)	-20.8	-9.9	10.9	2.0	-23.0	nt
Cc1ccc(NC(=S)N/N=C2\CC(C)(C)Oc3ccc(O)cc32)cc1	26.5	8.1	-2.8	8.2	28.0	nt
CCCNC(=O)C1(C)CCCN(Cc2ccccc2-c2ccccc2)C1 (configuration not stated)	nt	nt	nt	-0.4	nt	nt
CC(C)c1ccc(OCc2ccc(C(=O)N3CCCC3)o2)cc1	27.3	-3.6	20.1	84.0*	-41.5	11.7	MPTP abs DR=12*;MPTP cs DR=18.1*
Cc1cc(C)n(/N=C/c2ccccc2O)c(=O)c1	11.0	-15.3	10.3	-0.4	27.0	nt
Cn1nnnc1SCCNCc1cc(Cl)ccc1OCc1ccccc1	11.3	13.0	1.8	82.9*	-10.5	30.6*
CCOC(=O)C1CCN(c2cc3c(cc2NC(=O)c2ccccc2F)n(C)c(=O)n3C)CC1	9.0	-12.1	14.8	0.9	21.2	nt
Cc1oc(-c2cccc(Cl)c2)nc1CN1CCCC(C(=O)NC(C)c2ccc3c(c2)OCCO3)C1 (configuration not stated)	15.3	9.3	2.7	51.4*	27.4	15.3	MPTP abs DR=11.9*;MPTP cs DR=20.5*
Cc1cccc(-c2ccc(O)cc2CN2CCN(c3ncc(Cc4ccccc4)cn3)CC2)c1	nt	nt	nt	2.8	nt	nt
Cn1nc(OC(=O)Nc2cccc(Cl)c2)cc1C(F)(F)F	-14.2	-1.7	2.1	88.2*	31.0	87.0*
CCCCn1c(N)c(N(CC(C)C)C(=O)c2cccc(S(=O)(=O)N(CC)c3ccccc3)c2)c(=O)[nH]c1=O	nt	nt	nt	0.5	nt	nt
CC(NC(=O)c1ccc(CS(C)(=O)=O)cc1)c1ccc(-n2ccnc2)cc1 (configuration not stated)	2.1	2.3	-0.8	0.9	-9.9	nt
COc1ccc(Nc2cc(C)nc(NCc3ccccc3)n2)cc1	4.7	14.5	19.1	57.1*	17.2	46.8*
CC(C)(C)c1cccc(Cn2nnc3ccccc32)c1O	28.8	-4.3	2.4	82.2*	-2.8	96.7*
CCOC(=O)c1ccc(NC(=O)CCc2nc(-c3cccc(C)c3)no2)cc1	13.5	20.5	0.7	85.1*	26.4	91.1*
